From PubChem BioAssay
Activity calls are given as the source filed them. The rule behind the calls is not given here.

These molecules were tested against Pantothenate synthetase (Mycobacterium tuberculosis (strain ATCC 25618 / H37Rv)) (UniProt P9WIL5) (assay: Coupled enzyme confirmation of inhibitors against recombinant Mtb PanC (AID 375;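 note: 0% = full reaction with vehicle and 100% = no enzyme background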)). Conditions: coupled enzyme assay; at 10 µM, hits give high values.
Chain of Pantothenate synthetase (Mycobacterium tuberculosis (strain ATCC 25618 / H37Rv)) (P9WIL5 whole entry, looked up): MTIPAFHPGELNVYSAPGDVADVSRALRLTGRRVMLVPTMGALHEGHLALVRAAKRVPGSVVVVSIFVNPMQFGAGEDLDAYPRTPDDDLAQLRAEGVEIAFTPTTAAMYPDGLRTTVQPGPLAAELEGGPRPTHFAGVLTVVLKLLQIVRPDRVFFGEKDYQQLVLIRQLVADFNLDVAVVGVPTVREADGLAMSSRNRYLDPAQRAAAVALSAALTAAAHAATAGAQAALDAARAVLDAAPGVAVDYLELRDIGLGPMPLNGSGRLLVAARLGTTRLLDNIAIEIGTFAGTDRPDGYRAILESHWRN
In the case of COCCNC(=O)C1CCCN(c2ncccn2)C1 (stereo not drawn), the inhibition is reported as 0% (inactive).
For Cc1ccc(C)c(-n2nnnc2SCC(=O)NCCC2=CCCCC2)c1, the inhibition was 3% (inactive).
In the case of COc1ccc(CN(C(=O)c2ccccc2OC)C2CCS(=O)(=O)C2)cc1 (stereo not drawn), the inhibition is reported as 0% (inactive).
With CC1=C(C(=O)NCc2ccccn2)C2(CCC(C)CC2)OC1=O (stereo not drawn) the inhibition was 0% (inactive).
In the case of CCOC(=O)C(C)n1cnc2c(nnn2Cc2ccc(C)cc2)c1=O (stereo not drawn), the inhibition is reported as 0% (inactive).
Cc1nc2ccc(S(=O)(=O)NCC(=O)N3CCCCC3)cc2s1 was tested, and the inhibition was 0% (inactive).
In the case of Cc1c(C(=O)O)sc2nc3n(c(=O)c12)CCC(C)CC3 (stereo not drawn), the inhibition is reported as 2% (inactive).
In the case of COc1cc(C2C(C(=O)c3ccc(C)o3)=C(O)C(=O)N2c2cc(C)on2)cc(Br)c1O (stereo not drawn), the inhibition is reported as 0% (inactive).
With CC1CCc2nn(CC(=O)NCCCN3CCOCC3)cc2C1 (stereo not drawn) the inhibition was 0% (inactive).
In the case of C#CCSc1nc(-c2cccs2)ccc1C#N, the inhibition is reported as 0% (inactive).
With O=C(NCc1ccc2c(c1)OCO2)c1cc2n(n1)C(C(F)(F)F)CC(c1ccc3c(c1)OCO3)N2 (stereo not drawn) the inhibition was 0% (inactive).
With CN(C)CCN(Cc1ccccc1)c1ccccn1 the inhibition was 5% (inactive).
With N#CC1=C(N)SC(N)=C(C#N)C1CCc1ccccc1 the inhibition was 8% (inactive).
CCOc1cc(-c2nc3ccccn3c2NCC2CCCO2)ccc1O (stereo not drawn) was tested, and the inhibition was 0% (inactive).
With CCCCN(C)Cc1c(C)[nH]c2c(Cl)cccc2c1=O the inhibition was 5% (inactive).
For COC(=O)c1cc(=O)n2c(-c3ccc(OC)cc3)csc2n1, the inhibition was 3% (inactive).
COC(=O)c1c(-c2cccs2)csc1NC(=O)CN1CCOCC1 was tested, and the inhibition was 0% (inactive).
CC(C)(C)C1CCc2c(sc3c2C(=O)NC(c2ccco2)N3)C1 (stereo not drawn) was tested, and the inhibition was 2% (inactive).
CCSCCNC(=O)c1cc(-n2cnnc2)ccc1Cl was tested, and the inhibition was 0% (inactive).
In the case of CCCCOc1ccc(-c2nnn(CC(=O)Nc3ncc(CC(=O)OCC)s3)n2)cc1, the inhibition is reported as 2% (inactive).
In the case of CC(C(=O)Oc1ccc2c(c1)OCO2)N1C(=O)c2ccccc2C1=O (stereo not drawn), the inhibition is reported as 5% (inactive).
For O=S(=O)(c1cc(Cl)ccc1Br)N1CCOCC1, the inhibition was 0% (inactive).
In the case of COC(=O)c1cccc(NC(=O)C2COc3ccccc3O2)c1C (stereo not drawn), the inhibition is reported as 0% (inactive).
